Bioassay records (PubChem)
GPR151 activ: human GPR151 activation | Q8TDV0 | PathHunter beta-arrestin GPR151 cells, luminescence | activation, % at 11.2 µM | 1% of 650,000 active; in the data active = activation above about 4.9%
MITF inh: human MITF inhibition, primary screen. AlphaScreen MITF homodimerization, bead proximity signal. AID 1259374. O75030. inhibition, % at 2.6 µM. 0.91% of 650,000 active; in the data active = inhibition above about 50%
TEAD-YAP inh: TEAD-YAP interaction inhibition; inhibition, % at 9.12 µM; HEK-TIYL cells, TEAD-Gal4/YAP UAS-luciferase luminescence; 1.4% of 640,000 active; in the data active = inhibition above about 32%
FBW7 act: activators of human E3 ligase FBW7; Q969H0; AlphaScreen FBW7–phospho-cyclin E peptide binding, activator screen; normalized activity (activation), % at 26.1 µM; 0.13% of 650,000 active; AID 1259310; in the data active = normalized activity above about 1.9%;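 also: purified mutant Fbw7 with reduced substrate affinity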
GPR151 confirm: confirmation of human GPR151 activators; 6,700 tested, under 10 active; activation, % at 11.2 µM; shares compounds with GPR151 activ; GPR151 PathHunter beta-arrestin cells, luminescence, 90 min; % of EA-reagent control over plate median;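 active = mean percent activation across replicates above the confirmation screen cutoff of 4.91%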
GPR119 counter: activates human GPR119 in a GPR151 counter-screen; shares compounds with GPR151 activ; GPR119 PathHunter beta-arrestin cells, luminescence, 90 min; 0 = compound-well median, 100 = enzyme-acceptor control; activation, % at 11.2 µM; 0.3% of 6,700 active;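 active = mean percent activation in the counterscreen above 29.09%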;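 also: counterscreen on off-target GPR119 to flag nonselective hits from the GPR151 activator screen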
Target sequence (Q8TDV5 whole entry, looked up): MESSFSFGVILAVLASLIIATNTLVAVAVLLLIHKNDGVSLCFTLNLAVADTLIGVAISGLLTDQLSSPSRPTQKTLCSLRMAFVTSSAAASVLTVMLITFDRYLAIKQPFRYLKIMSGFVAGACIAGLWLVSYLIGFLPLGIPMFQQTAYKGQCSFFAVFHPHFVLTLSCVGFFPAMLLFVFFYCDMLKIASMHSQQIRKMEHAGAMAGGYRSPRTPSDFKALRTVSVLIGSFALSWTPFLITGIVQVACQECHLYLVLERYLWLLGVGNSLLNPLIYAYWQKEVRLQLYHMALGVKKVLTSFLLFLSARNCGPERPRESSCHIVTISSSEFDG
Each line names hits and unclear results; the compound was inactive in the other large screens (follow-up assays come after a bar, where shown). The list is not random: actives were taken first. Their share in the collection is about 3.4%.

COc1ccc(/C=C2\C=C(c3ccccc3)N(c3ccc(-c4ccccc4)cc3)C2=O)cc1	GPR151 activ 7.0 | GPR151 confirm inactive | GPR119 counter inactive
Cc1[nH]c2ccccc2c1C(=O)COC(=O)CNC(=O)c1ccc(Br)o1	none
CCCC(=O)n1nc(NCc2ccccc2)nc1NCc1ccccc1	GPR151 activ 6.9 | GPR151 confirm inactive | GPR119 counter inactive
CCC(C)C(=O)N1CCC(C(=O)Nc2ccc(-c3nc4ccccc4o3)cc2)CC1 (stereo not drawn)	none
COc1ccc(C2C(C(=O)OC(C)C)=C(C)NC3=C2C(=O)CC(c2ccccc2)C3)cc1OC (stereo not drawn)	none
Cc1cc(Cl)c(OCCCN2CCOCC2)c(Br)c1	none
Cc1c(C(=O)N2CCN(Cc3ccccc3)CC2)sc2ncn(Cc3ccccc3Cl)c(=O)c12	none
COc1ccc(C(=O)Nc2cc(Cl)cc(Cl)c2)c(OC)c1	none
O=C(Cn1c(=O)[nH]c2ccsc2c1=O)NC1CCCCC1	GPR151 activ 5.3 | GPR151 confirm inactive | GPR119 counter inactive
Cc1nn(Cc2ccccc2Cl)c(Cl)c1/C=C/C(=O)OCC#N	GPR151 activ 10 | GPR151 confirm inactive | GPR119 counter inactive
O=C(O)CCC(=O)c1ccc(Cc2ccccc2)cc1	GPR151 activ 5.3 | GPR151 confirm inactive | GPR119 counter inactive
COc1cccc(C(=O)NCCCc2ccc(N(C)C)cc2)c1OC	GPR151 activ 5.3 | GPR151 confirm inactive | GPR119 counter inactive
O=C1OCCC1OC(=O)C12CC3CC(CC(Br)(C3)C1)C2 (stereo not drawn)	none
COCCn1c(=NC(=O)CN2C(=O)CCC2=O)sc2cc(Br)ccc21	none
COC(=O)Nc1nc2ccc(S(=O)c3ccccc3)cc2[nH]1 (stereo not drawn)	none (no result: TEAD-YAP inh)
Nc1ccc(Oc2ccc(Cl)c3ccccc23)c(Cl)c1	GPR151 activ 11 | GPR151 confirm inactive | GPR119 counter inactive
N#Cc1nc(-c2cccc(Cl)c2)oc1N1CCN(C(=O)c2ccc(Cl)cc2)CC1	none
O=C(NCc1ccccc1)c1nn(C23CC4CC(CC(C4)C2)C3)cc1[N+](=O)[O-]	GPR151 activ 5.6 | GPR151 confirm inactive | GPR119 counter inactive
Cc1ccc(-c2nnc3sc(NC(=O)CC(C)C)nn23)cc1	GPR151 activ 27 | GPR151 confirm inactive | GPR119 counter inactive
C1=C(c2nc3ccc(-c4ccncc4)cc3[nH]2)CCOc2ccccc21	GPR151 activ 10 | GPR151 confirm inactive | GPR119 counter inactive
O=C(NC1CC2CCC1C2)c1ccc(CN2CCOCC2)cc1 (stereo not drawn)	none
CS(=O)(=O)c1ccc(CC(=O)N2CC[C@@H](c3ccccc3)[C@H](O)C2)cc1	none
CCc1ccc(C(=O)NC(CC(C)C)C(=O)Nc2cc(C)on2)cc1 (stereo not drawn)	GPR151 activ 5.3 | GPR151 confirm inactive | GPR119 counter inactive
O=C(Nc1cccc(S(=O)(=O)NCc2ccco2)c1)c1cc(F)c(F)c(F)c1F	GPR151 activ 4.9 | GPR151 confirm inactive | GPR119 counter inactive
O=c1ccc2cc(S(=O)(=O)N3CCN(c4ccccc4F)CC3)ccc2[nH]1	none
COc1ccc(C(=O)n2c(=S)nc3cccc(C)n32)cc1	none
CCOC(=O)c1nccn1Cc1ccccc1Cl	GPR151 activ 9.4 | GPR151 confirm inactive | GPR119 counter inactive
N#C/C(=C\c1cc(Cl)ccc1O)c1nc2ccccc2[nH]1	GPR151 activ 5.7 | GPR151 confirm inactive | GPR119 counter inactive
N#C/C(=C\c1ccc(Br)c([N+](=O)[O-])c1)c1nn(-c2ccccc2)c(N)c1C#N	GPR151 activ 4.9 | GPR151 confirm inactive | GPR119 counter inactive
COc1ccc(OC)c(C2C(C(N)=O)=C(C)Nc3nc(CCCO)nn32)c1 (stereo not drawn)	GPR151 activ 7.7 | GPR151 confirm inactive | GPR119 counter inactive
O=C(Nc1ccc(C(=O)N2CCCC2)cc1)c1ccc(Br)o1	none
CC(=O)c1sc(N)nc1-c1ccccc1	none
CC(=O)c1cc(F)c(N2CCN(C(=O)c3cc(F)c(F)cc3[N+](=O)[O-])CC2)cc1C	GPR151 activ 5.3 | GPR151 confirm inactive | GPR119 counter inactive
COC(=O)[C@@H]1CCCN1Cc1ccc2c(c1)CN(Cc1ccccc1)CCO2	none
COc1ccccc1Cn1c(=O)c2cccnc2n(CC(=O)Nc2ccccc2)c1=O	GPR151 activ 7.0 | GPR151 confirm inactive | GPR119 counter inactive
